Assay outcomes as filed in PubChem.
Myeloid diff 2: promotes myeloid progenitor differentiation. ER-HoxA9 myeloid progenitors, lysozyme-GFP differentiation, flow cytometry. calls only at 10 µM. 360,000 tested, 1% active;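 active = normalized GFP-positive differentiation at or above the plate's own cutoff, the solvent-only control mean plus 3 SD; inconclusive = no clear call, values can overlap the other calls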;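 also: cells exposed to compound for four days before flow analysis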
NR3A LBD binder: NR3A (human) ligand-binding domain modulation. 340,000 tested, 2.5% active. AID 1259313. Tm shift relative to glycine control, % at 25 µM. NR3A LBD differential scanning fluorimetry, Tm shift; 0% = protein alone, 100% = glycine-bound protein;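 active = melting temperature shift of at least 10% of the positive control shift, at one fixed dose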
MPTP inh: permeability transition pore inhibition; isolated mouse mitochondria, Ca2+ swelling absorbance, 30 min; inhibition, % at 10 µM; 360,000 tested, 1.4% active;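 active = inhibition of 50% or more, scaled per plate between neutral and stimulator controls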;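 also: 0% = DMSO wells given calcium and 100% = 1 mM EGTA wells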
FAS-TE inh: FAS thioesterase (human) inhibition; recombinant FAS-TE, OMFH fluorogenic substrate, fluorescence endpoint; 360,000 tested, 0.67% active; inhibition, % at 15 µM;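 active = compounds whose normalised, plate-corrected inhibition of enzyme fluorescence in the single-dose primary screen is 50% or more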;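 also: 0% = DMSO with enzyme and 100% = substrate without enzyme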
rCAG binder: r(CAG) repeat RNA binding | TO-PRO-1 dye displacement fluorescence | inhibition, % at 3 µM | 370,000 tested, 1.3% active;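 active = inhibition above the plate cutoff, the mean of all test compounds on that plate plus 3 SD, cut at about 35% in these data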;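 also: 0% = DMSO alone and 100% = 100 µM mitoxantrone as full dye displacement; higher means more dye released from RNA so lower well fluorescence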
MPTP counter: mitochondrial membrane potential, counter-screen. isolated mitochondria, Rhodamine 123 fluorescence. inhibition, % at 10 µM. 5,000 tested, 78% active. shares compounds with MPTP inh; in the data active = inhibition above about 22%;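 also: 0% = DMSO vehicle and 100% = positive control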
MPTP swell DR: MPTP inhibition, dose response swelling confirmation. shares compounds with MPTP inh. isolated mitochondria swelling, absorbance. IC50, µM. 780 tested, 58% active; in the data active = IC50 below about 20 µM
MPTP cs DR: counter-screen for mitochondrial permeability transition pore inhibitors, dose response. shares compounds with MPTP inh. isolated mitochondria counterscreen, fluorescence read-out. IC50, µM. 780 tested, 49% active; in the data active = IC50 below about 80 µM
An asterisk follows results filed as active; i = inactive; ? = inconclusive; . = no result given; + = active, no number. An excerpt weighted towards active compounds, which were near 5.7% of everything screened.

SMILES | Myeloid diff 2 | NR3A LBD binder | MPTP inh | FAS-TE inh | rCAG binder | MPTP counter | others
O=C(COC(=O)C1(c2ccc(F)cc2)CCCC1)NCc1ccco1 | i | 2 | 90* | 10 | 0 | 3 | MPTP swell DR=i;MPTP cs DR=61*
COCc1cccc(NC(=O)Cc2cccc3ccccc23)c1 | i | 1 | -1 | 2 | 2 | .
COC(=O)CN1CCN(C(=O)c2csc(-c3ccccc3)n2)CC1 | . | . | . | . | 3 | .
S=C(NC1CCCCC1)NC1CC2CCC(C1)N2Cc1ccccc1 (stereo not drawn) | i | 1 | 7 | -7 | 2 | .
Cc1ccc(-c2noc(CCC(=O)Nc3ccc4c(c3)OCO4)n2)cc1 | i | 0 | 52* | -2 | -1 | 26*
CC1CC(C)CN(C(=O)COC(=O)c2cccc(S(=O)(=O)N(C)c3ccccc3)c2)C1 (stereo not drawn) | i | 1 | 2 | 20 | -4 | .
Cc1ccccc1S(=O)(=O)N1CCCc2nc(-c3ccccc3)ccc21 | . | . | . | . | 0 | .
Cc1nn(CC(=O)Nc2sc3c(c2C#N)CCC(C(C)(C)C)C3)c(C)c1[N+](=O)[O-] (stereo not drawn) | i | 14* | 81* | 27 | 3 | 32*
CCN(CC)CCN(C(=O)/C=C/c1cccs1)c1nc2ccc(Cl)cc2s1 | ? | -5 | 5 | 7 | 2 | .
C=CCSc1nc(-c2ccccc2)c(C#N)c(=O)[nH]1 | i | -1 | 5 | -10 | 13 | .
Cc1cc(C(=O)NC2CCCc3c2cnn3-c2ccc(C)c(C)c2)n(C)n1 (stereo not drawn) | i | -1 | 93* | -1 | -10 | 87*
COc1ccc(C2C(=O)c3ccccc3C2=Nc2ccc(Br)cc2)cc1 (stereo not drawn) | i | -5 | 90* | 3 | 4 | 50*
COC(=O)C1=C(C)N(Cc2ccccc2)C(=NCc2cccc(C(F)(F)F)c2)N[C@H]1c1cccc(C(F)(F)F)c1 | ? | -15 | 88* | 31 | . | -1
COc1ccc(C(=O)OCCCN(C)C2CN(Cc3cn(Cc4ccccc4C(F)(F)F)nn3)S(=O)(=O)C2)cc1OC (stereo not drawn) | . | . | . | . | 0 | .
CC(NCC(O)COc1ccc(Br)cc1)c1ccccc1 (stereo not drawn) | i | 1 | 81* | -2 | 1 | -8 | MPTP swell DR=5.5*;MPTP cs DR=>80
CC/C(=N\Nc1ccc([N+](=O)[O-])cc1)c1ccccc1 | i | -2 | 65* | 48 | . | 63*
COc1ccc(C(=O)COC(=O)c2ccccc2NS(=O)(=O)c2ccc(O)c([N+](=O)[O-])c2)cc1 | i | 6 | 71* | 20 | 92* | 51*
Cc1ccccc1NC(=O)[C@@H]1CC(=O)O[C@@H]1c1ccccc1 | . | . | . | . | 2 | .
CCCCOC(=O)Nc1ccc(S(=O)(=O)Nc2nccs2)cc1 | i | -1 | 1 | -6 | 8 | .
CC(C)(C)c1ccc(-c2cn(C[C@H](Cc3ccccc3)n3c(=O)c4ccccc4n3Cc3ccno3)nn2)cc1 | . | . | . | . | 11 | .
Cc1ccc(C(C)C)cc1NC(=O)Nc1ccc([N+](=O)[O-])cc1 | i | 25* | 84* | 40 | 16 | 79*
CCCCn1c(NC(=O)c2ccccc2)c(C#N)c2nc3ccccc3nc21 | + | 8 | 87* | 39 | 15 | 80*
CC12C(=O)N(c3ccccc3C(=O)O)C(=O)C1C1C=CC2C1 (stereo not drawn) | i | -1 | -3 | -6 | 2 | .
COc1ccc(-c2cc(-c3nnc(SCC(=O)Nc4ccc(OCc5ccccc5)cc4)n3N)[nH]n2)cc1 | . | . | . | . | 9 | .
CC(C)(C)OC(=O)N1CCN(C(=O)c2[nH]cnc2C(=O)Nc2ccc(Cl)cc2)CC1 | i | -8 | -1 | 29 | -1 | .
O=C(Nc1cccc(Cl)c1)NC1CCCCC1 | i | -8 | 83* | 3 | -1 | 73*
S=C(Nc1ccccc1Oc1ccccc1)Nc1cccc(Cl)c1Cl | i | -3 | 78* | 30 | 8 | 69*
N#CCC[C@@H]1CC[C@]2(CCCN(C(=O)c3ccccc3)C2)O1 | . | . | . | . | 2 | .
